This note sets out measurements from PubChem BioAssay (NCATS).

For one experiment, the system named is CRL-7250. Put plainly: Cytotoxic Profiling of Annotated Libraries Using Quantitative High-Throughput Screening (AID 1296008). On max response: on the % scale 0 is the no-effect control and ±100 the full control effect. The note with it: Five cell lines viability, CellTiter-Glo ATP luminescence, 48-72 h; max response: stronger effect = lower value. Put shortly: (§1)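 Cells exposed to compounds for 48 or 72 hr at 37 degrees Celsius. Viability read as ATP-coupled luminescence with CellTiter-Glo after 10 min at room temperature.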

A further experiment has as its system HEK293. The experiment is described as above. The note with it: Five cell lines viability, CellTiter-Glo ATP luminescence, 48-72 h; max response: stronger effect = lower value. Put shortly: as §1
For another experiment, the system named is HaCat. Described as above. The note with it: Five cell lines viability, CellTiter-Glo ATP luminescence, 48-72 h; max response: stronger effect = lower value. The method in brief:
as §1

A further experiment concerns KB-3-1. The experiment is described as above. The note with it: Five cell lines viability, CellTiter-Glo ATP luminescence, 48-72 h; max response: stronger effect = lower value. Put shortly: as §1
The test system of the next experiment is PC49. Put plainly: qHTS profiling for inhibitors of Plasmodium falciparum proliferation (AID 504749). The note with it: P. falciparum in erythrocytes, SYBR Green DNA, 72 h; series mostly up to 28.7 µM. Put shortly:
(§2)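 Each compound contacts P. falciparum-infected red blood cells for 72 h at 37 C; lysis buffer (Tris, EDTA, saponin, Triton X, SYBR Green I) is added and fluorescence measured next morning; values normalized to controls.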

The subject of the next experiment is SC27B. Described as above. The note with it: P. falciparum in erythrocytes, SYBR Green DNA, 72 h; series mostly up to 28.7 µM. The method in brief:
as §2

The test system of the next experiment is TAB109. The experiment is described as above. The note with it: P. falciparum in erythrocytes, SYBR Green DNA, 72 h; series mostly up to 28.7 µM. Put shortly:
as §2

The next experiment deals with TAB113. Described as above. The note with it: P. falciparum in erythrocytes, SYBR Green DNA, 72 h; series mostly up to 28.7 µM. The method in brief: as §2
A further experiment has as its system TAB165. The description is as above. The note with it: P. falciparum in erythrocytes, SYBR Green DNA, 72 h; series mostly up to 28.7 µM. Put shortly:
as §2

Another experiment concerns W2. The description is as above. The note with it: P. falciparum in erythrocytes, SYBR Green DNA, 72 h; series mostly up to 28.7 µM. The method in brief:
as §2

Values joined by “and” are separate entries in the source; they are usually repeats but may differ in a detail not shown here. Identical values can stand only once. Inconclusive results are not listed. A number with no mark means an inactive call. Active and inactive are the calls of the source. The call rests on the fitted dose curve; in most records, active means well fitted inhibition curve with a large enough effect; inconclusive means small, poorly fitted or top-dose-only effect; inactive means flat fitted curve, though single readings scatter.
Further: nearly all actives have a fitted effect of over 60% in size.
Potency means the concentration at half of the fitted maximal effect.

Turning to `CC(C)(C)c1nnc(NS(=O)(=O)c2ccc(N)cc2)s1`, the max response in the experiment on CRL-7250 was 2.87%; in the experiment with HEK293 it was -1.6%. Further, the result with HaCat was inactive.
For `CNC(=O)c1c(I)c(NC(=O)CCCCC(=O)Nc2c(I)c(C(=O)O)c(I)c(C(=O)NC)c2I)c(I)c(C(=O)O)c1I`, the max response in the experiment on CRL-7250 was -5.95%; in the experiment on HEK293, -10.9%.
Consider `Cc1ccc2c(n1)Oc1ccc(C(C)C(=O)OCC(=O)N(C)C)cc1C2` (stereo not given), for which the max response is 4.34% with CRL-7250; 0.244% in the experiment on HaCat; -21.6% and -9.27% with KB-3-1. Further, the call in the experiment on HEK293 was inactive.
Consider `Nc1ccc([N+](=O)[O-])cc1O`, for which the max response was -25% with CRL-7250, -27.4% in the experiment on HEK293, 4.66% with HaCat and 10.6% in the experiment on KB-3-1.
Consider `C#CC1(O)CC[C@H]2[C@@H]3CCC4=CCCC[C@@H]4[C@H]3CC[C@@]21C` (stereo not given in full), for which the max response is -8.11% in the experiment with CRL-7250 and -2.21% with KB-3-1. Moreover, the outcome with HEK293 and in the experiment on HaCat was inactive.
Consider `CC1(C)[C@@H](O[C@H]2O[C@H](C(=O)O)[C@@H](O)[C@H](O)[C@H]2O[C@@H]2O[C@H](C(=O)O)[C@@H](O)[C@H](O)[C@H]2O)CC[C@]2(C)[C@H]3C(=O)C=C4[C@@H]5C[C@@](C)(C(=O)O)CC[C@]5(C)CC[C@@]4(C)[C@]3(C)CC[C@@H]12`, for which the max response in the experiment with CRL-7250 was -24.4%; with HEK293, -5.35%; in the experiment with HaCat, -32.3%.
`C/C(=N\O)c1ccc(OCC(=O)N2CCCCC2)cc1`: the max response in the experiment on CRL-7250 was -1.81%; in the experiment on HEK293 it was 2.8%; in the experiment on HaCat, 2.33%. Besides, in the experiment with KB-3-1, the outcome was inactive.
On to `CCCCCCCCCCCCOCCO`, for which the max response with CRL-7250 is -9.14%; with HEK293, -2.23%; in the experiment on HaCat it was -12.4%.
In the case of `Nc1ccc(O)c([N+](=O)[O-])c1`, the values for the max response with CRL-7250 and in the experiment on HEK293 were 4.51% and -8.71%, respectively. For the same compound, the compound was called inactive in the experiment on HaCat.
Take `COC(=O)Nc1nc2ccc(C(=O)C3CC3)cc2[nH]1`: the Potency with CRL-7250 was 2990 nM (active); in the experiment on HEK293, 750 nM (active). For the same compound, the call with HaCat was inactive.
In the case of `O=C(Nc1ccc2[nH]ncc2c1)C1CCC1`, in the experiment on CRL-7250, the compound was classed as inactive. In addition, the max response in the experiment with HEK293 was 0.86%; in the experiment with HaCat, -2.65%.
As to `C[C@H](O)[C@H](O)[C@H]1CNc2nc(N)[nH]c(=O)c2N1`, the call in the experiment with CRL-7250 and in the experiment on HEK293 was inactive. Moreover, the max response in the experiment with HaCat is 1.87%.
As to `CCCCCCCC/C=C/C(=O)O`, the outcome in the experiment with CRL-7250 and in the experiment with HaCat was inactive. The max response with HEK293 was 0.673%.
With `COc1cccc2c1C(=O)c1c(O)c3c(c(O)c1C2=O)C[C@@](O)(C(=O)CO)C[C@@H]3O[C@H]1C[C@H](N)[C@H](O[C@@H]2CCCCO2)[C@H](C)O1`, the figures for the Potency in the experiment with CRL-7250, with HEK293 and with HaCat were 2370 nM (active), 84.1 nM (active) and 53.1 nM (active), respectively.
Consider `Cc1c(N)c(=O)n(-c2ccccc2)n1C`, for which the results for the max response in the experiment on CRL-7250, in the experiment on HEK293 and in the experiment with KB-3-1 were 4.52%, -1.84% and -14.7%, respectively. Further, in the experiment with HaCat, the compound was called inactive.
As to `COC(=O)c1nc(Cl)c(Cl)nc1N`, the Potency was 5310 nM (active) in the experiment on CRL-7250 and 841 nM (active) with HEK293.
In the case of `CC(=O)c1ccc(OCC(=O)N2CCCCC2)cc1`, the max response in the experiment on CRL-7250 was 2.04%; in the experiment on HEK293, -3.89%; with HaCat, -0.673%. Also, in the experiment with KB-3-1, the call was inactive.
In the case of `CO[C@@]1(NC(=O)Cc2cccs2)C(=O)N2C(C(=O)O)=C(COC(N)=O)CS[C@@H]21`, the call in the experiment on CRL-7250, in the experiment on HEK293 and in the experiment with HaCat was inactive. In addition, the max response with KB-3-1 is -24.9% and -6.96%.
For the compound `O=C(CS)Nc1ccccc1`, the max response is -21.9% with CRL-7250 and -28.6% in the experiment on HEK293. In addition, the result in the experiment with HaCat was inactive.
In the case of `CC(C(=O)O)c1ccc2c(c1)[nH]c1ccc(Cl)cc12` (stereo not given), the Potency entry in the experiment with PC49, with SC27B, in the experiment with TAB109, in the experiment on TAB113, with TAB165 and with W2 was “inactive” throughout. Also, the max response with CRL-7250 was 2.04%; in the experiment with HEK293 it was -1.79%; with HaCat, 1.94%. Also, the compound was classed as inactive with CRL-7250, with HEK293 and in the experiment on HaCat.
As to `O=C(O)Cc1ccc2c(c1)C(=O)c1ccccc1CO2`, the compound was classed as inactive in the experiment on CRL-7250. In addition, the figures for the max response in the experiment with HEK293 and in the experiment with HaCat were -3.93% and 4.48%, respectively.
Take `CCNc1nc2c(ncn2[C@H]2C[C@H](O)[C@@H](CO)O2)c(=O)[nH]1`: the results for the max response in the experiment on CRL-7250 and with HaCat were 0.139% and -28.7%, respectively. Besides, the result in the experiment on HEK293 was inactive.
Take `C[N+]1(C)[C@@H]2CC(OC(=O)[C@H](CO)c3ccccc3)C[C@H]1[C@@H]1O[C@@H]12` (stereo not given in full): the result with CRL-7250, with HEK293 and in the experiment on HaCat was inactive.
Take `CC(=O)SCC(CC(=O)c1ccc(C)cc1)C(=O)O` (stereo not given): the max response was 2.17% in the experiment on CRL-7250 and -9.14% in the experiment with HaCat. The compound was classed as inactive in the experiment on HEK293 and with KB-3-1.
Regarding `CN(CCCOc1ccc(Cc2ccccc2)cc1)CCC(=O)O`, the max response is 2.73% in the experiment with CRL-7250, -4.43% in the experiment with HEK293 and -16.1% with HaCat.
Consider `COc1ccnc2c1CCCCC2S(=O)c1nc2ccccc2[nH]1` (stereo not given), for which the max response in the experiment on CRL-7250 is -8.92%; in the experiment with HEK293, -19.1%. Besides, the outcome with HaCat was inactive.
For the compound `CN(C)CCn1nnnc1SCC1=C(C(=O)O)N2C(=O)[C@@H](NC(=O)Cc3csc(N)n3)[C@H]2SC1`, the max response with CRL-7250 was -7.23%; in the experiment on HEK293, -4.49%. For the same compound, in the experiment with HaCat, the compound was called inactive.
Turning to `O=C(Nc1ccc2c(c1)CCN(Cc1ncn[nH]1)C2)c1ccccc1-c1ccc(C(F)(F)F)cc1`, the max response with CRL-7250 is -23.1%; in the experiment on HaCat, 0.241%; with KB-3-1, 1.94%. For the same compound, in the experiment with HEK293, the Potency was 23100 nM (active).
Turning to `N=C(N)N`, the max response was -5.46% in the experiment on CRL-7250 and -12.6% in the experiment on KB-3-1. In addition, the compound was classed as inactive in the experiment on HEK293 and in the experiment on HaCat.
For the compound `CC(C(=O)O)c1ccc(C(=O)c2ccccc2)s1` (stereo not given), the call in the experiment on CRL-7250 and in the experiment on HaCat was inactive. For the same compound, the max response in the experiment on HEK293 was 0.794%.
Regarding `CN1CC(=O)N/C1=N/C(=O)Nc1cccc(Cl)c1`, the max response is 2.65% in the experiment with CRL-7250; 1.15% and -4.39% in the experiment with KB-3-1. Moreover, the compound was called inactive with HEK293 and in the experiment on HaCat.
Regarding `N=C1N=C(N)c2cc3ccccc3cc21`, the Potency is 17200 nM (active) in the experiment on CRL-7250 and 19300 nM (active) in the experiment with HEK293.
With `O=C(O)CC1CC(c2ccccc2)=NO1` (stereo not given), the max response was -3.03% in the experiment on CRL-7250, 0.396% in the experiment on HEK293 and -1.53% with HaCat. Also, in the experiment with KB-3-1, the compound was called inactive.
For the compound `CN(C)c1ccc(C(=C2C=CC(=[N+](C)C)C=C2)c2ccccc2)cc1`, the Potency entry in the experiment with PC49 and with SC27B was “inactive” throughout. In addition, the Potency is 12600 nM (active) in the experiment with TAB109; 5010 nM (active) in the experiment with TAB165; 1350 nM (active) in the experiment with W2; 84.1 nM (active) in the experiment with CRL-7250; 94.4 nM (active) with HEK293; 266 nM (active) in the experiment with HaCat. For the same compound, the max response in the experiment with KB-3-1 is -1.13%.
With `COc1cc(/C=C/C(=O)N2CCN(CC(=O)N3CCCC3)CC2)cc(OC)c1OC`, the Potency entry in the experiment on PC49, in the experiment with SC27B, with TAB109, with TAB113, with TAB165 and in the experiment on W2 was “inactive” in each case. The max response in the experiment with CRL-7250 is -2.29%; in the experiment on HEK293, 1.99%. For the same compound, the call with HaCat was inactive.
